Experimental findings from PubChem BioAssay AID588342 (National Center for Advancing Translational Sciences (NCATS), 2011) are described below.

SMILES strings stand for the structures. The whole screen tested about 360,000 compounds, of which about 25,000 (6.9%) were called active. Entries that show only a call come without a potency. About 9% were inconclusive and are not listed. The call rests on the fitted dose curve; in most records, active means well fitted inhibition curve with a large enough effect; inconclusive means small, poorly fitted or top-dose-only effect; inactive means flat fitted curve, though single readings scatter. The sample as a whole holds a higher share of actives than the screen did.
Potency means the concentration at half of the fitted maximal effect.

Chain of Luciferin 4-monooxygenase (Photinus pyralis) (P08659 whole entry, looked up): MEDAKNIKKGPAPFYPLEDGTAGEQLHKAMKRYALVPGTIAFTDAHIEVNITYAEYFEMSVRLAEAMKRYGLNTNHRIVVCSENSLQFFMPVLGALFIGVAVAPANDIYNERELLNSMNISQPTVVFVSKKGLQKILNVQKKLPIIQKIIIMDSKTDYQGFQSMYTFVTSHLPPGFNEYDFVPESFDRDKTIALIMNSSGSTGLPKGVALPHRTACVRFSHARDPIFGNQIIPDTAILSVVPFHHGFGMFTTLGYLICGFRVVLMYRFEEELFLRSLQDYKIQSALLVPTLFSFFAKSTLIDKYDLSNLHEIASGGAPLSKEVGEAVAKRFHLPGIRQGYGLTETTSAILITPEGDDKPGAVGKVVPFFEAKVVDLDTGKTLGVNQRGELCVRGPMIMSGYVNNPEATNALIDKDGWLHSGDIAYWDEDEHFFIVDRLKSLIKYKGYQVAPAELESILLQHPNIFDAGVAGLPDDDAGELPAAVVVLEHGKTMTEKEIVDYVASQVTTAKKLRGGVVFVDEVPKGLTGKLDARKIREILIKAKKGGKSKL

The assay addresses Luciferin 4-monooxygenase (Photinus pyralis) (UniProt P08659). The assay is described as follows: qHTS profiling assay for firefly luciferase inhibitor/activator using purifed enzyme and Km concentrations of substrates (counterscreen for miR-21 project). Further: nearly all actives have a fitted effect of over 55% in size. To be noted: purified FLuc, luminescence inhibition; series mostly up to 57.5 µM. An outline of the steps: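 Purified P. pyralis luciferase, 10 nM final, with Km-level 10 uM D-luciferin and 10 uM ATP in 50 mM Tris acetate pH 7.5, 10 mM Mg acetate, 0.01% Tween-20, 0.05% BSA; 6-point qHTS titration about 60 µM downward; luminescence read.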
For orientation: In qHTS, concentration-response curves come from the screen itself.
Turning to `Cn1c(CCN2CCCC2)nc2cc(NS(=O)(=O)c3ccccc3)ccc21`, the Potency entry is “inactive”.
Turning to `CN(C)c1ccc(-c2nnc(-c3cccnc3)o2)cc1`, the Potency is 9.53 µM (active).
On to `COC(=O)[C@]1(S(=O)(=O)c2ccccc2)C[C@@H]2ON=C(c3ccc(OC)cc3)[C@@H]2C1`, for which the Potency entry is “inactive”.
To `NC(=O)c1c(NC(=O)c2ccccc2)sc2c1CCCC2` belongs 0.675 µM (active); to `Cc1ccccc1NC(=O)Cn1cc(C(=O)c2cccs2)c2ccccc21`, “inactive”; to `Cc1ccc(NC(=O)CNCc2ccccn2)cc1S(=O)(=O)N(C)C`, “inactive”.
Consider `Cc1ccc(C)c(CSc2nc(-c3ccco3)nc3c2c(=O)n(C)c(=O)n3C)c1`, for which the Potency entry is “inactive”.
As to `CNC(=O)c1csc(Cc2c(Cl)sc3ccc(Cl)cc23)n1`, the Potency result is “inactive”.
In the case of `C=CCNC(=S)N1CCN(CCN=Cc2c(C)[nH]n(-c3ccc([N+](=O)[O-])cc3)c2=O)CC1`, the Potency entry was “inactive”.
For `O=C(CN1c2ccccc2S(=O)(=O)c2ccccc21)Nc1cccc(C(F)(F)F)c1`, the Potency result was “inactive”.
To `CC[C@]1(c2ccccc2OC)C(=O)N(C(=O)OC)N1C(=O)OC` belongs “inactive”; to `O=C(Nc1ccccc1N1CCN(C(=O)c2ccccc2)CC1)c1ccc2c(c1)OCO2`, “inactive”.
As to `COc1c(Cl)cc(C(=O)N(Cc2ccccc2F)C2CCS(=O)(=O)C2)cc1Cl` (configuration not stated), the Potency result was “inactive”.
To `COc1ccc2oc(C(=O)NCc3ccco3)c(C)c2c1` belongs 16.9 µM (active); to `NC(=O)c1cc(-c2cccnc2)nc2ccc(Br)cc12`, “inactive”.
Consider `CCOc1ccc(CCNC(=O)Cn2nc(CC)n3c(cc4sc(CC)cc43)c2=O)cc1OCC`, for which the Potency entry is “inactive”.
To `COCCN1Cc2cccc(C(=O)Nc3ccccc3OC)c2C1=O` belongs “inactive”; to `CCn1c2ccc(F)cc2c2nnc(SCCN3CCOCC3)nc21`, “inactive”.
Turning to `COc1ccc(-c2csc(Cc3nc(O)cs3)n2)cc1`, the Potency is 2.69 µM (active).
For the compound `COc1cccc(OC)c1OCCN1CCN(C(=O)c2ccco2)CC1`, the Potency result was “inactive”.
Turning to `Cn1c(SCC(=O)N/N=C/c2ccc(O)c(O)c2)nc2ccccc21`, the Potency entry was “inactive”.
To `COc1cc(C2C(C(=O)c3sc(C)nc3C)=C(O)C(=O)N2CCN(C)C)cc(OC)c1OC` (configuration not stated) belongs “inactive”; to `COc1ccccc1N1CC(O)=C(c2nc3ccccc3s2)C1=N`, “inactive”; to `Cc1ccc(C(=O)NNc2ncnc3ccccc23)cc1`, 8.49 µM (active).
To `COc1cc(C)c(C)cc1S(=O)(=O)N1CCCc2ccccc21` belongs “inactive”; to `O=C(/C=C/c1ccc(Cl)cc1)N1CCN(c2ccccc2[N+](=O)[O-])CC1`, “inactive”; to `Cc1ccc(-c2cnc(C3CC3)o2)cc1S(=O)(=O)Nc1cccc(C)c1C`, “inactive”.
